A short description of experiment [1]: growth inhibition of BT084 medulloblastoma cells, cell-based, ICGC_MB145, cisplatin and BGB IC40 combos (AID 1671461; in the data active = inhibition above about 80%;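 note: cells exposed to drugs for 96 hours; 0% = vehicle DMSO and 100% = high DMSO full killing control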). Conditions: drug combinations, stronger effect = higher value.
Experiment [2] can be described thus: growth inhibition of RCMB18 medulloblastoma cells, cell-based, cisplatin and BGB IC40 combos (AID 1671462; in the data active = inhibition above about 80%;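 note: cells exposed to compound for four days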). Conditions: stronger effect = higher value.
Experiment [3] can be described thus: growth inhibition of CRL1545 osteosarcoma cells, cell-based, cisplatin and BGB IC20 combos (AID 1671464; in the data active = inhibition above about 80%;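 note: cells exposed to compound for 96 hours before readout; 0% = vehicle DMSO and 100% = high DMSO killing control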). Conditions: stronger effect = higher value.
A short description of experiment [4]: sensitizers of A549 cells to miR-34 induction, primary screen, imaging, A549 dox-inducible miR-34, nuclei and caspase counts (AID 1347080;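 active = compounds whose cell count with miR-34 switched on is under 0.7 times the count with it off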). Conditions: A549 miR-34 inducible, Hoechst nuclei count, 48 h.
A short description of experiment [5]: survival rescue of mitochondrial mutant cells in low glucose, primary screen, MELAS cybrids, Rieske KO mouse fibroblasts, CellTiter-Glo (AID 1508586).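 Note: z relative to plate mean and SD of compound and empty wells.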 On the technique in general: ATP-based viability assays read luminescence as a measure of living cells.
The nature of experiment [6]: viability rescue of complex I mutant cybrids, primary screen, cell-based, galactose medium, ATP luminescence (AID 1645843;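 active = z-score of at least 1.8 in each of two replicates, scored against plate mean and spread of sample wells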;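 note: positive z means more ATP and so rescue of galactose-driven cybrid death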). The following applies: complex I mutant cybrid cells, 72 h, stronger effect = higher value.
Setting [7] is: stronger effect = lower value, cell number ratio, induced over uninduced.
[8] abbreviates: measured here: relative caspase fold change +Dox/-Dox.
The mark [9] stands for this setting: measured here: total cells with miR-34 induction, stronger effect = lower value.
Setting [10] is: measured here: total cells without miR-34 induction.
Where [11] appears, read: MELAS cybrid survival, CellTiter-Glo 48 h, stronger effect = higher value.
[12] abbreviates: Rieske KO mouse fibroblast survival, CellTiter-Glo 72 h.

Several values for one entry are separate records, joined by “and”; a condition that tells them apart may be missing. Equal values may be shown once. Activity calls are given as the source filed them.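 Rule for the calls, unless noted: active = mean z-score across replicates of 1.96 or higher in either the MELAS or the Rieske mutant cell line; inactive = the rest.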

From PubChem BioAssay come the findings set out here.

Usually inhibition stands for the change of the read-out against control, counted positive when it falls. Consider `Nc1nc(Cl)nc2c1ncn2C1CC(O)C(CO)O1` (stereo not drawn), for which the inhibition in experiment [1] (at 0.5 µM) was -0.858% (inactive) and 10.4% (inactive); in experiment [1] (cisplatin combination, at 0.5 µM), 37.2% and 42%; in experiment [1] (cisplatin combination, at 5 µM) it was 65.8% and 54%; in experiment [1] (measured here: BGB IC40 combination 0.05 uM, at 0.05 µM), -30.7% and 12.8%; in experiment [1] (single agent, at 5 µM) it was 1.68% and 7.77%; in experiment [2] (at 0.5 µM) it was 19.1% (inactive) and 26.3% (inactive). In addition, the inhibition is 83.6% and 81.2% in experiment [2] (cisplatin combo, at 5 µM); -5.46% and 2.56% in experiment [2] (measured here: BGB IC40 combination, at 0.05 µM); 70.6% and 65.1% in experiment [2] (measured here: combination with cisplatin, at 0.5 µM); 27.8% and 40.5% in experiment [2] (single agent, at 5 µM); -27.8% (inactive) and -35.8% (inactive) in experiment [3] (at 0.5 µM); -14.9% and -11.9% in experiment [3] (measured here: with BGB IC20 combination, at 0.5 µM). Also, the inhibition in experiment [3] (measured here: with cisplatin IC20 combination, at 0.5 µM) is -36.5% and -47.7%; in experiment [3] (single agent, at 0.05 µM) it was -95.3% and 17.3%; in experiment [3] (single agent, at 5 µM), 75.8% and 80.1%.

`O=C(O)c1sccc1S(=O)(=O)Nc1ccc(Cl)cc1`: the fold change in experiment [4] (setting [7]) was 0.887 (inactive); in experiment [4] (setting [8]) it was 0.469. Further, the values for the cell count in experiment [4] (setting [9]) and in experiment [4] (setting [10]) were 8810 and 9930, respectively. For the same compound, the z-score was -0.651 (inactive) in experiment [5] (setting [11]), -0.438 in experiment [5] (setting [12]) and 0.48 (inactive) in experiment [6].

As for `NC(=O)c1cncc(Br)c1`, the values for the fold change in experiment [4] (setting [7]) and in experiment [4] (setting [8]) were 0.888 (inactive) and 0.503, respectively. In addition, the results for the cell count in experiment [4] (setting [9]) and in experiment [4] (setting [10]) were 8870 and 9990, respectively. For the same compound, the z-score in experiment [5] (setting [11]) was 0.375 (inactive); in experiment [5] (setting [12]), -0.195; in experiment [6], 0.76 (inactive).

`O=C(O)C(C(=O)O)c1ccccc1`: the results for the fold change in experiment [4] (setting [7]) and in experiment [4] (setting [8]) were 0.911 (inactive) and 0.169, respectively. The cell count was 8920 in experiment [4] (setting [9]) and 9780 in experiment [4] (setting [10]). Moreover, the z-score was 0.44 (inactive) in experiment [5] (setting [11]), -0.084 in experiment [5] (setting [12]) and 0.49 (inactive) in experiment [6].

As to `CN(CCn1cccn1)Cc1ccc(-c2nc(-c3cccnc3)cc(=O)[nH]2)cc1`, the fold change was 0.951 (inactive) in experiment [4] (setting [7]) and 1.22 in experiment [4] (setting [8]). The values for the cell count in experiment [4] (setting [9]) and in experiment [4] (setting [10]) were 8710 and 9150, respectively. Moreover, the z-score in experiment [5] (setting [11]) was -0.265 (inactive); in experiment [5] (setting [12]) it was 0.251; in experiment [6], 0.18 (inactive).

Take `Cc1nn(C)cc1-c1ccnc(NC2CCOC(C)(C)C2)n1` (stereo not drawn): the fold change was 0.847 (inactive) in experiment [4] (setting [7]) and 2.06 in experiment [4] (setting [8]). Besides, the cell count came out at 8460 in experiment [4] (setting [9]) and 9990 in experiment [4] (setting [10]). Moreover, the z-score was -0.0523 (inactive) in experiment [5] (setting [11]), -0.494 in experiment [5] (setting [12]) and -0.56 (inactive) in experiment [6].

With `Cn1nc(-c2cccnc2)c2[nH]c(-c3ccccc3OC(F)F)nc21`, the fold change in experiment [4] (setting [7]) is 0.875 (inactive); in experiment [4] (setting [8]) it was 0.925. In addition, the cell count in experiment [4] (setting [9]) was 6510; in experiment [4] (setting [10]) it was 7440. Further, the z-score in experiment [5] (setting [11]) is -1.45 (inactive); in experiment [5] (setting [12]), 0.404; in experiment [6], 0.095 (inactive).

`Fc1ccc(CC2CCNCC2)cc1`: the fold change in experiment [4] (setting [7]) was 0.856 (inactive); in experiment [4] (setting [8]) it was 0.77. The cell count in experiment [4] (setting [9]) is 8200; in experiment [4] (setting [10]), 9580. The figures for the z-score in experiment [5] (setting [11]), in experiment [5] (setting [12]) and in experiment [6] were -0.906 (inactive), 0.0714 and 0.525 (inactive), respectively.

For `Cc1cnc(CN(C)C(=O)c2n[nH]c3ccccc23)[nH]1`, the results for the fold change in experiment [4] (setting [7]) and in experiment [4] (setting [8]) were 0.891 (inactive) and 1.39, respectively. In addition, the cell count was 8830 in experiment [4] (setting [9]) and 9910 in experiment [4] (setting [10]). In addition, the z-score in experiment [5] (setting [11]) was 0.305 (inactive); in experiment [5] (setting [12]) it was -0.304; in experiment [6] it was -0.445 (inactive).

Take `O=C(Nc1cccc(-c2nn[nH]n2)c1)c1cccc(F)c1`: the fold change in experiment [4] (setting [7]) is 0.949 (inactive); in experiment [4] (setting [8]), 0.795. The values for the cell count in experiment [4] (setting [9]) and in experiment [4] (setting [10]) were 8970 and 9450, respectively. Further, the z-score in experiment [5] (setting [11]) was 1.21 (inactive); in experiment [5] (setting [12]), -0.523; in experiment [6] it was 0.385 (inactive).

Regarding `CC(O)c1cn(C2CCN(c3ncnc4nc[nH]c34)CC2)nn1` (stereo not drawn), the fold change is 0.902 (inactive) in experiment [4] (setting [7]) and 1.71 in experiment [4] (setting [8]). Also, the cell count in experiment [4] (setting [9]) stood at 9250; in experiment [4] (setting [10]) it was 10300. The figures for the z-score in experiment [5] (setting [11]), in experiment [5] (setting [12]) and in experiment [6] were 0.294 (inactive), -0.198 and -0.55 (inactive), respectively.

Regarding `O=C1CN(c2ccc(C(F)(F)F)cn2)CCN1Cc1ccc2c(c1)OCO2`, the fold change in experiment [4] (setting [7]) is 0.887 (inactive); in experiment [4] (setting [8]), 1.52. For the same compound, the cell count turned out to be 8410 in experiment [4] (setting [9]) and 9480 in experiment [4] (setting [10]). The z-score was 0.169 (inactive) in experiment [5] (setting [11]), -0.106 in experiment [5] (setting [12]) and 2.96 (active) in experiment [6].

As to `CC(=O)Nc1nc2c(s1)C(=O)NCCC2`, the fold change in experiment [4] (setting [7]) is 0.907 (inactive); in experiment [4] (setting [8]) it was 0.479. Besides, the cell count came out at 8770 in experiment [4] (setting [9]) and 9670 in experiment [4] (setting [10]). Besides, the z-score in experiment [5] (setting [11]) is 0.0141 (inactive); in experiment [5] (setting [12]), -0.403; in experiment [6] it was 0.685 (inactive).

In the case of `CC(C)C(=O)N1CCC(CNC(=O)c2ccno2)CC1`, the fold change is 0.927 (inactive) in experiment [4] (setting [7]) and 0.833 in experiment [4] (setting [8]). Besides, the cell count in experiment [4] (setting [9]) worked out at 9650; in experiment [4] (setting [10]) it was 10400. Besides, the z-score in experiment [5] (setting [11]) is 0.208 (inactive); in experiment [5] (setting [12]) it was 0.293; in experiment [6] it was -0.57 (inactive).

As for `O=C(COc1ccc(Cl)cc1)Nc1ccccc1C(=O)O`, the fold change in experiment [4] (setting [7]) was 0.906 (inactive); in experiment [4] (setting [8]), 0.574. For the same compound, the figures for the cell count in experiment [4] (setting [9]) and in experiment [4] (setting [10]) were 8240 and 9090, respectively. Moreover, the z-score in experiment [5] (setting [11]) was -0.363 (inactive); in experiment [5] (setting [12]), -0.206; in experiment [6], 0.885 (inactive).
